Only some compounds are listed: those with a hit (about 9.8% of all), similar ones and a draw of the others.
HTT cytoprotect = qHTS Multiplex Assay to Identify Dual Action Probes in a Cell Model of Huntington: Cytoprotection (ATP). PC12 HTT-Q103 induced, cytoprotection, ATP luminescence, 40 h. Potency, µM (top dose mostly 56.4 µM), usual class: activators. hit rate 0.14% among 230,000; further: nearly all actives have a fitted effect of over 45% in size
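Readout: ATPlite luminescence (ATP level). Model: stable PC12, inducible Htt exon1 Q103-GFP. Inducer: tebufenozide, 100 nM final. Compounds: dose series. No G418 in medium.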
HPGD block = qHTS Assay for Inhibitors of HPGD (15-Hydroxyprostaglandin Dehydrogenase) | hit rate 4.3% among 150,000 | Potency, µM, usual class: inhibitors | AID 894, 2007 | purified HPGD, NADH fluorescence kinetic, PGE2 substrate; active means well fitted inhibition curve with a large enough effect, not every such curve was filed as active; inconclusive means small, poorly fitted or top-dose-only effect, or another doubt; inactive means no such curve, though single readings can be large or run the other way
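NADH formation kinetics: reaction with 30 uM PGE2 and 1 mM NAD+ (final), 20 nM enzyme, Tris-HCl pH 8 with Tween 20, after 15 min compound preincubation at room temperature. Fluorescence change, last versus first of five reads.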
CBFb-RUNX1 inh = qHTS Assay for Compounds Blocking the Interaction Between CBF-beta and RUNX1 for the Treatment of Acute Myeloid Leukemia; AlphaScreen CBFb-His/RUNX1-biotin binding, biochemical; 230,000 tested, under 10 active; Potency, µM (doses to about 59.8 µM), most hits filed as inhibitors
Target sequence (Q01196 whole entry, looked up): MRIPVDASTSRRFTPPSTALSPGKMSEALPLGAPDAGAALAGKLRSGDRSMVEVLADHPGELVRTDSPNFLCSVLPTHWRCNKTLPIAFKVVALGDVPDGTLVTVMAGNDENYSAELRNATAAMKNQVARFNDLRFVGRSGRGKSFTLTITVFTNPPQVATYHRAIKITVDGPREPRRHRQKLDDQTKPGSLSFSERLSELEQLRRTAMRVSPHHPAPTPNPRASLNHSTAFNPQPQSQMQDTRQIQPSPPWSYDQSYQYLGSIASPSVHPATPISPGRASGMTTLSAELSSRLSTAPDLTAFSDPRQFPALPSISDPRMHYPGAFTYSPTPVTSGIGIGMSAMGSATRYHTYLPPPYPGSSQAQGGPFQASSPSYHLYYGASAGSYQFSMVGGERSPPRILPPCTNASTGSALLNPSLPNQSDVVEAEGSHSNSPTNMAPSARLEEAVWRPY
Target sequence (Q13951 whole entry, looked up): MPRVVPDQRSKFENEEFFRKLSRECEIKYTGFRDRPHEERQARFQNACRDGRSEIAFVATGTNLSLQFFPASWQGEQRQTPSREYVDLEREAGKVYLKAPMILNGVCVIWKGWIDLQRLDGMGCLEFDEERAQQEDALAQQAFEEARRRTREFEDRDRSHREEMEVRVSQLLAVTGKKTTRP
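CBF-beta (His) and RUNX1 (biotin), 30 nM each; 20 min preassociation; + compound, 15 min; + beads 50 ng each (Ni, streptavidin), 90 min; RT; AlphaScreen read.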
ALDH1A1 block = qHTS Assay for Inhibitors of Aldehyde Dehydrogenase 1 (ALDH1A1) | Aldehyde dehydrogenase 1A1 (Homo sapiens), P00352 | Purified ALDH1A1, NADH fluorescence, propionaldehyde substrate | Potency, µM (series often up to 75.3 µM), most hits filed as inhibitors | hit rate 7.3% among 220,000 | AID 1030, 2008; active means well fitted inhibition curve with a large enough effect, not every such curve was filed as active; inconclusive means small, poorly fitted or top-dose-only effect, or another doubt; inactive means no such curve, though single readings can be large or run the other way
JMJD2E inh = qHTS Assay for Inhibitors of Human Jumonji Domain Containing 2E (JMJD2E); hit rate 1.6% among 230,000; AID 2147, 2009; JMJD2E catalytic domain, FDH-coupled NADH fluorescence (FDH is formaldehyde dehydrogenase); Lysine-specific demethylase 4E (Homo sapiens), B2RXH2; Potency, µM (series often up to 57.1 µM), most hits filed as inhibitors; active means well fitted inhibition curve with a large enough effect, not every such curve was filed as active; inconclusive means small, poorly fitted or top-dose-only effect, or another doubt; inactive means no such curve, though single readings can be large or run the other way; further: nearly all actives have a fitted effect of over 50% in size
HTT aggregate = qHTS Multiplex Assay to Identify Dual Action Probes in a Cell Model of Huntington: Aggregate Formation (GFP); Potency, µM (titrated, usually from 46.1 µM), actives largely listed as inhibitors; hit rate 1.1% among 220,000; PC12 HttQ103-GFP aggregates, Acumen cytometry, 40 h; further: nearly all actives have a fitted effect of over 60% in size
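PC12/HTTQ103-GFP, ecdysone-inducible; teb 100 nM; cpd qHTS titration; GFP aggregates read on laser cytometer, Ex 488/Em 500-530 nm.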
Each line names hits and unclear results; the compound was inactive in the other large screens. Unless noted, the call rests on the fitted dose curve; in most records, active means well fitted curve in the direction sought with a large enough effect; inconclusive means small, poorly fitted or top-dose-only effect, or another doubt; inactive means no such curve, though single readings can be large; an effect the other way counts as inactive or inconclusive.

O=C(Nc1ccc2c(c1)OCCO2)c1cccs1	HPGD block 20µM, ALDH1A1 block inconclusive
CCOC(=O)C1CCN(c2c(NCCC(C)C)c(=O)c2=O)CC1	none (no result: HPGD block, ALDH1A1 block)
CN1CCc2nc(SCC(=O)Nc3ccc(OC(F)(F)F)cc3)c(C#N)c(-c3cccs3)c2C1	CBFb-RUNX1 inh inconclusive, ALDH1A1 block 3.2µM (no result: HTT cytoprotect)
CCS(=O)(=O)c1nc(S(=O)(=O)c2ccc(Cl)cc2)c(NCCOC)s1	ALDH1A1 block 4.5µM (no result: HPGD block)
CCC(C(=O)OC)(C(=O)OC)c1ccc([N+](=O)[O-])cc1	ALDH1A1 block inconclusive (no result: HPGD block)
CCCC(C(=O)NC1CCCC1)N(C(=O)Cn1nnc(-c2ccc(C)o2)n1)c1ccccc1OC (stereo unspecified)	none
CC(C)(C)n1nnnc1C(c1cccnc1)N1CCN(c2cccc(C(F)(F)F)c2)CC1 (stereo unspecified)	ALDH1A1 block inconclusive
C=CCN(CC=C)C(=O)CCc1nnc(CCc2c[nH]c3ccccc23)o1	none (no result: HPGD block)
Cc1ccc(/C=c2\s/c(=C(/C#N)C(=O)N3CCCC3)n(Cc3ccco3)c2=O)s1	HPGD block inconclusive, CBFb-RUNX1 inh inconclusive, ALDH1A1 block 3.5µM
COc1ccc(C(Nc2cc(C)ccn2)c2ccc3ccc(C)nc3c2O)cc1 (stereo unspecified)	JMJD2E inh inconclusive (no result: HPGD block, ALDH1A1 block)
N=C1C=CC(=C(c2ccc(N)cc2)c2ccc(N)cc2)C=C1	HPGD block 10µM, CBFb-RUNX1 inh inconclusive (no result: JMJD2E inh, HTT aggregate)
Cc1cc(SCC(=O)OCC(=O)NCC2CCCO2)c(C)cc1Br (stereo unspecified)	none (no result: HPGD block)
O=C(Cc1ccc(Br)cc1)Nc1cccc(-c2cn3c(n2)SCC3)c1	CBFb-RUNX1 inh inconclusive, ALDH1A1 block inconclusive (no result: HTT cytoprotect, HPGD block)
CCN(CC)CCCNC(=O)Cn1nc([N+](=O)[O-])c(Cl)c1C	none (no result: HPGD block)
Cc1ccc(S(=O)(=O)N2CCN(C(=O)CSc3ncc(C(F)(F)F)cc3Cl)CC2)cc1	ALDH1A1 block 2.82µM, HTT aggregate inconclusive
Cc1ccc(S(=O)(=O)NCc2ccncc2)c(C)c1C	ALDH1A1 block 32µM (no result: HPGD block)
CC(C)N1CSC(=S)N(Cc2ccccc2)C1	ALDH1A1 block inconclusive (no result: HPGD block)
CC(=O)N(Cc1cc2c(C)cc(C)cc2[nH]c1=O)C1CCCCC1	ALDH1A1 block inconclusive, JMJD2E inh inconclusive
COc1ccc(-c2nnc(SCC(=O)N3CCc4ccccc4C3)o2)cc1	HPGD block inconclusive, ALDH1A1 block inconclusive
O=C(c1ccc2c(c1)OCCCO2)c1cccs1	HPGD block 14µM
Oc1oc(-c2ccco2)nc1C=Nc1cccc(Cl)c1	none
COc1cc(/C=C/C(=O)Nc2cc(S(=O)(=O)N3CCOCC3)ccc2N2CCCC2)cc(OC)c1OC	ALDH1A1 block 11µM (no result: HPGD block)
Cc1nn(Cc2ccccc2Cl)c2sc(C(=O)OC3CCCC3=O)cc12 (stereo unspecified)	ALDH1A1 block 8.91µM
CCc1ccc2nc(N3C(=O)C(O)=C(C(=O)c4ccco4)C3c3cccs3)sc2c1 (stereo unspecified)	HPGD block 20µM, JMJD2E inh inconclusive
COc1ccc2ccccc2c1C1CC(=O)N2CN(C)CSC2=C1C#N (stereo unspecified)	HPGD block 6.31µM, ALDH1A1 block 8.91µM, JMJD2E inh inconclusive
CC(C)c1ccc(CN(C(=O)/C=C/c2ccco2)C2CCS(=O)(=O)C2)cc1 (stereo unspecified)	ALDH1A1 block 18µM, JMJD2E inh inconclusive (no result: HPGD block)
O=C(CSc1nc(-c2ccco2)cc(C(F)(F)F)n1)NC1CCCC1	HPGD block 14µM, ALDH1A1 block inconclusive
COc1ccc(N2CCCn3c2nc2c3c(=O)n(Cc3ccccc3)c(=O)n2C)c(OC)c1	ALDH1A1 block inconclusive (no result: HPGD block)
CCOC(=O)c1c(NC(=O)c2ccco2)sc(C(=O)N2CCCC2)c1C	HPGD block 14µM, ALDH1A1 block inconclusive, JMJD2E inh inconclusive
O=C(CSc1nnnn1C1CCCCC1)Nc1ccc2c(c1)OCO2	ALDH1A1 block 7.94µM
CCN(CC)c1ncccc1C(=O)NCc1cccs1	none

From PubChem BioAssay
